Most compounds without a hit are left out; they make up all but 5.4% or so of the library.
HSF1 activator = HSF-1 activators, primary screen, NIH3T3-HGL cells, MG132 stress, luminescence, single point | NIH3T3-HGL HSF-1 luciferase reporter, 8 h; 100% = twice DMSO control signal | activation, % at 9 µM | 300,000 compounds, 1.7% hits | AID 504408, 2011;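 active = mean replicate activation of at least 50% with a set share of replicates each reaching 50%; inconclusive = only one of those two conditions met; inactive = mean below 50% and too few replicates reaching it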
DAX1 inh = DAX1 (NR0B1) inhibitors, primary screen, cell-based, HEK293, Gal4-DAX1, luciferase luminescence; HEK293 Gal4-DAX1 luciferase reporter; AID 504766, 2011; 340,000 compounds, 0.99% hits; Nuclear receptor subfamily 0 group B member 1 (Homo sapiens), P51843; inhibition, % at 6.75 µM;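 active = inhibition above the mean over all tested compounds plus 3 SD, cut at about 4.2% in these data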;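 also: inhibition shows as a rise in luminescence from relieved DAX1 repression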
Target sequence (P51843 207-470 limits assumed): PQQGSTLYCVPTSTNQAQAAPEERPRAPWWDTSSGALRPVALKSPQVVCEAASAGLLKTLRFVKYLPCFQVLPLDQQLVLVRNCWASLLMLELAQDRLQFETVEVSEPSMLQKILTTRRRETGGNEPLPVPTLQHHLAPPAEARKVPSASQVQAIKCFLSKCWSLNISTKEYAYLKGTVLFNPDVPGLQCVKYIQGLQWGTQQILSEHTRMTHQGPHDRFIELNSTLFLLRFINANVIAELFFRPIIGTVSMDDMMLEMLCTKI
FXN GAA850 act = FXN promoter activators, primary screen, cell-based, luciferase luminescence, HEK293 lucGAA850; 360,000 compounds, 0.56% hits; activation, % at 6 µM; HEK293 lucGAA850 FXN promoter luciferase reporter, 24 h; percent of 10 µM SAHA response;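 active = activation above the average of all compounds screened plus 3 SD, cutoff fixed separately per campaign, cut at about 7.5% in these data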
AHR act = AHR activators, primary screen, cell-based, luminescence, luciferase reporter, human; Aryl hydrocarbon receptor (Homo sapiens), P35869; AHR-responsive luciferase reporter cells; activation, % at 5 µM; 320,000 compounds, 2.5% hits; AID 2796, 2010; in the data active = activation above about 47%
HSF1 inhib = HSF1 inhibitors in luciferase reporter cells, primary screen, cell-based, NIH3T3, luminescence. AID 2098, 2009. activity change, negative = inhibition, % at 7.5 µM (by protocol). 300,000 compounds, 0.77% hits. NIH3T3-HGL HSE-luciferase, MG132-induced, luminescence 8 h; active compounds read low;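 active = more than half of replicate wells show activity change below -50%, luminescence cut by over half; inconclusive = some wells, but at most half, below -50%; inactive = no replicate well below -50%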;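 also: luciferase reports HSF-1 transcriptional activity via heat shock element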
GAA30 FXN cntr = GAA30 FXN promoter activators, confirmation, counter-screen for GAA850 frataxin promoter activator project, cell-based, luminescence, HEK293, lucGAA30, triplicate | shares compounds with FXN GAA850 act | HEK293 lucGAA30 FXN promoter luciferase, 24 h; DMSO = 0%, 5 µM ipriflavone = 100% | activation, % at 6 µM | 1,900 compounds, 66% hits;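 active = mean activation above the mean of solvent-only control wells plus 3 SD, cut at about 22% in these data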;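 also: counterscreen of GAA850 promoter hits where activity marks nonselective or luminescence artifacts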
GAA850 confirm = FXN GAA850 promoter activators in reporter cells, confirmation, cell-based, luminescence, HEK293 lucGAA850, triplicate; shares compounds with FXN GAA850 act; HEK293 lucGAA850 FXN promoter luciferase reporter, 24 h; 100% = activation by SAHA; activation, % at 6 µM; 1,900 compounds, 86% hits; AID 588351, 2011;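 active = mean activation above a set limit taken from the primary screen, cut at about 8% in these data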
Each line names hits and unclear results; the compound was inactive in the other large screens (follow-up assays come after a bar, where shown).

CCN1C(=O)/C(=C/c2cc(C)n(C)c2C)SC1=Nc1ccc(OC)cc1	FXN GAA850 act 9.9 | GAA30 FXN cntr inactive | GAA850 confirm 14
CC(C)(C)c1ccc(Cn2nnc3c(=O)[nH]c(C4CCN(C(=O)Cc5cccs5)CC4)nc32)cc1	FXN GAA850 act 8.3 | GAA30 FXN cntr inactive | GAA850 confirm 10.0
CCOC(=O)[C@H]1[C@H]2COc3ccccc3[C@@H]2N2C(=O)c3c(C)cc(C)cc3NC(=O)[C@@]12C	FXN GAA850 act 11.0 (no result: HSF1 activator, HSF1 inhib) | GAA30 FXN cntr 27.6 | GAA850 confirm 11.4
O=c1cc(-c2ccccc2)oc2ccc(O)cc12	DAX1 inh 7.8, FXN GAA850 act 9.2 | GAA30 FXN cntr 134.4 | GAA850 confirm 41.8
COc1ccc(Cl)cc1N1C(=O)CC(Sc2ccccc2N)C1=O (stereo unspecified)	none
Cc1ccc(S(=O)(=O)N2CCN(S(=O)(=O)c3ccc(C)cc3)C2c2ccccc2)cc1	FXN GAA850 act 8.3 | GAA30 FXN cntr inactive | GAA850 confirm inactive
COC(=O)c1ccc(COC(=O)CNC(=O)c2ccc(-c3ccccc3)cc2)cc1	FXN GAA850 act 8.1 | GAA30 FXN cntr 76 | GAA850 confirm 22
NNc1nc2sc3c(c2c(=O)n1Cc1ccccc1)CCC3	none
CCCCOC(=O)Nc1ccc2c(C)cc(=O)oc2c1	FXN GAA850 act 7.7 | GAA30 FXN cntr 119.9 | GAA850 confirm 38.5
O=C(Cc1ccccc1)N[C@@H](Cc1ccc(O)cc1)C(=O)O	none (no result: DAX1 inh, FXN GAA850 act, AHR act)
O=C1/C(=C/c2ccccc2)CCC1C1CCCC1 (stereo unspecified)	none
CCN(CC)S(=O)(=O)c1ccc(N2CCOCC2)c(NC(=O)C2CC2)c1	none
C[C@H](CO)N1C[C@H](C)[C@@H](CN(C)S(=O)(=O)c2ccc(F)cc2)Oc2c(NS(=O)(=O)c3ccccc3)cccc2C1=O	none (no result: HSF1 activator, HSF1 inhib)
COc1ccc(-c2nnc(N(C)C(=O)c3ccno3)s2)cc1	FXN GAA850 act 12 | GAA30 FXN cntr 99 | GAA850 confirm 30
N#Cc1c(N)n(C2CCCCC2)c2nc3ccccc3nc12	FXN GAA850 act 8.1 | GAA30 FXN cntr inactive | GAA850 confirm 18.4
Cc1sc(N)nc1-c1ccc(Oc2ccccc2)cc1	FXN GAA850 act 8.8 | GAA30 FXN cntr 62.6 | GAA850 confirm 24.7
C=CCn1c(SC(C)C(=O)NCc2ccc3c(c2)OCO3)nc2scc(-c3ccccc3)c2c1=O (stereo unspecified)	FXN GAA850 act 7.8 | GAA30 FXN cntr inactive | GAA850 confirm 10
Nc1ccc(Nc2nc3ccccc3[nH]2)cc1	none
CCOc1ccccc1N1CCN(CC(=O)Nc2ccnn2C2CCCC2)CC1	none (no result: HSF1 activator, HSF1 inhib)
CCc1nnc(NC(=O)CCC(=O)N2CCN(c3cccc(Cl)c3)CC2)s1	none
c1ccc(C2=Nn3c(nnc3-c3cc(-c4ccccc4)n[nH]3)SC2)cc1	FXN GAA850 act 8.3 | GAA30 FXN cntr 41 | GAA850 confirm 23
CC(C)C[C@@]12C(=O)N(c3ccc(Br)cc3)C(=O)N1[C@H](c1ccc(Br)cc1)[C@@H]1C(=O)N(C(C)(C)C)C(=O)[C@@H]12	FXN GAA850 act 17 | GAA30 FXN cntr inactive | GAA850 confirm 18
CC(C)(C)c1ccc(C(=O)NCCNC(=O)c2ccco2)cc1	none
CNC(=O)CN(c1ccc(C23CC4CC(CC(C4)C2)C3)cc1)S(C)(=O)=O	FXN GAA850 act 7.6 | GAA30 FXN cntr 26.4 | GAA850 confirm 14.8
CCOC(=O)Nc1ccc2c(C)cc(=O)oc2c1	none
Cn1/c(=N/N=C/c2ccccn2)sc2ccccc21	FXN GAA850 act 10.2 (no result: HSF1 activator, DAX1 inh, AHR act, HSF1 inhib) | GAA30 FXN cntr 113.7 | GAA850 confirm 34.7
CC1(C)OC2COC(c3[nH]nc4c(=O)[nH]c(=O)[nH]c34)C2O1 (stereo unspecified)	none (no result: HSF1 activator, AHR act, HSF1 inhib)
C=CCNc1nc(-c2cccs2)c(CC(=O)O)s1	none
OC(c1cccc(Cl)c1)c1ncc(-c2ccc(Oc3ccccc3)cc2)[nH]1 (stereo unspecified)	none (no result: HSF1 activator, DAX1 inh, AHR act, HSF1 inhib)
O=C(Nc1ccc(F)c(F)c1)C1CCN(S(=O)(=O)c2cccs2)CC1	none (no result: HSF1 activator, HSF1 inhib)
COc1cc2c(cc1OC)-c1cc(N3CCCCCC3)nc(=O)n1CC2	FXN GAA850 act 13 | GAA30 FXN cntr 31 | GAA850 confirm 16
COc1ccc2nc(SCC(=O)NC(C)(C)C)[nH]c2c1	none
CN(CC(=O)Nc1ccc(Cl)c(C(F)(F)F)c1)C(=O)CCCNC(=O)c1ccc(Cl)cc1	FXN GAA850 act 14.8 (no result: HSF1 activator, HSF1 inhib) | GAA30 FXN cntr 65.4 | GAA850 confirm 25.9
O=C(O)c1ccc(-n2c(-c3ccccc3)n[nH]c2=S)cc1	none
Cc1ccn2cc(-c3cccc(NC(=O)C(C)C)c3)nc2c1	none
Cc1ccc(S(=O)(=O)N2CCC(C(=O)OCC(=O)NC(C)c3ccc(F)cc3)CC2)cc1C (stereo unspecified)	none (no result: HSF1 activator, HSF1 inhib)
NS(=O)(=O)c1cc(C(=O)N2CCNC(=O)C2)ccc1Cl	none
CN(Cc1ccccc1)c1nc(N)c([N+](=O)[O-])c(NCc2ccccc2)n1	HSF1 activator 67.1, FXN GAA850 act 7.7 | GAA30 FXN cntr 34.7 | GAA850 confirm 11.6
CN(C)Cc1ccc(-c2nc3cccc4c3n2CCNC4=O)cc1	FXN GAA850 act 7.8 | GAA30 FXN cntr 25.3 | GAA850 confirm 49.8
CCN(c1ccc(N=Cc2c(O)n(Cc3ccc(OC)cc3)c(=O)c3ccccc23)cc1)C(C)C	none (no result: HSF1 activator, AHR act, HSF1 inhib)
COc1ccc(C)cc1N(C(=O)c1ccco1)C(C(=O)NC1CCCC1)c1ccc(N2CCOCC2)cc1 (stereo unspecified)	none
O/N=C(/CCc1ccccc1)c1ccc2c(c1)OCCO2	HSF1 activator 55, FXN GAA850 act 8.0 | GAA30 FXN cntr 117 | GAA850 confirm 33
COc1cccc(C(O)c2nc(-c3cc(F)cc(F)c3)cs2)c1 (stereo unspecified)	none (no result: HSF1 activator, DAX1 inh, AHR act, HSF1 inhib)
O=C(COc1ccc(Br)cc1Br)NC1CCCC1	none
Cc1cccc(OCC(=O)OC(C)CN2CCCCC2)c1 (stereo unspecified)	none
c1ccc2c(N3CCOCC3)nc(-c3ccncc3)nc2c1	none
COC(=O)C(NC(=O)c1ccccc1C(=O)O)c1ccc2ccccc2c1 (stereo unspecified)	none
CCN1C(=O)[C@H]2[C@@H](c3ccc(C)cc3)N3C(=O)N(c4cccc(Cl)c4)C(=O)[C@@]3(CC(C)C)[C@H]2C1=O	FXN GAA850 act 17 | GAA30 FXN cntr 26 | GAA850 confirm 12
N#CC1=C(N)S[C@H](C(=O)C23CC4CC(CC(C4)C2)C3)[C@H]1c1ccncc1	FXN GAA850 act 8.5 | GAA30 FXN cntr inactive | GAA850 confirm 12
